Compound activity as filed in PubChem BioAssay.
TDP1 block: blocks human tyrosyl-DNA phosphodiesterase 1; Q9NUW8; recombinant TDP1, AlphaScreen DNA substrate cleavage; Potency, µM (doses to about 130 µM), most hits filed as inhibitors; 0.28% of 350,000 active; AID 485290; also: nearly all actives have a fitted effect of over 40% in size
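Tdp1 1 nM final; 15 min RT w/ cpd; substrate 15 nM, 5 min; beads 10 ug/ml, 10 min; AlphaScreen read. Neg ctrl: no enzyme.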
TDP1 cell CPT: growth inhibition of DT40 Tdp1-/-;hTDP1 cells with camptothecin (screen for TDP1 inhibitors); AID 686979; 12% of 420,000 active; chicken DT40 Tdp1-/-;hTDP1 cells + 20 nM CPT, ATP luminescence, 48 h; Potency, µM (series often up to 46.2 µM), most hits filed as inhibitors; also: nearly all actives have a fitted effect of over 55% in size
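Chicken DT40 Tdp1-/- cells complemented with human TDP1, 400 cells/well, exposed to compounds plus 20 nM camptothecin for at least 48 h at 37 C; viability read as ATP content by CellTiter-Glo luminescence.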
TDP1 cell noCPT: qHTS for Inhibitors of human tyrosyl-DNA phosphodiesterase 1 (TDP1): qHTS in cells in absence of CPT; DT40 Tdp1-/- hTDP1 cells, no CPT, ATP luminescence, 48 h; Potency, µM (series often up to 46.2 µM), most hits filed as inhibitors; 15% of 420,000 active; AID 686978, 2013; also: nearly all actives have a fitted effect of over 55% in size
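Cells were dispensed at 400 per well, compounds added by pin tool, plates incubated ≥48 hr at 37 °C, then CellTiter-Glo added for 30 min at room temperature before luminescence reading. Line: DT40 Tdp1-/- complemented with hTDP1; camptothecin omitted.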
Gal4-VP16 FLuc: counter-screen for ROR gamma inhibitors: Gal4-VP16 reporter; 3.5% of 310,000 active; Potency, µM (top dose mostly 53.6 µM), most hits filed as inhibitors; Drosophila S2 Gal4-VP16 UAS-luciferase, luminescence, 20 h;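 also: Gal4-VP16 expression switched on by copper sulfate through the metallothionein promoter; nearly all actives have a fitted effect of over 50% in size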
RORgamma inh: ROR gamma (mouse) transcription inhibition; P51450; 5.4% of 310,000 active; Potency, µM (doses to about 53.6 µM), hits mostly inhibitors; Drosophila S2 Gal4-RORgamma UAS-luciferase reporter, 20 h; also: nearly all actives have a fitted effect of over 60% in size
Target sequence (P51450 whole entry, looked up, the tested form may be a part): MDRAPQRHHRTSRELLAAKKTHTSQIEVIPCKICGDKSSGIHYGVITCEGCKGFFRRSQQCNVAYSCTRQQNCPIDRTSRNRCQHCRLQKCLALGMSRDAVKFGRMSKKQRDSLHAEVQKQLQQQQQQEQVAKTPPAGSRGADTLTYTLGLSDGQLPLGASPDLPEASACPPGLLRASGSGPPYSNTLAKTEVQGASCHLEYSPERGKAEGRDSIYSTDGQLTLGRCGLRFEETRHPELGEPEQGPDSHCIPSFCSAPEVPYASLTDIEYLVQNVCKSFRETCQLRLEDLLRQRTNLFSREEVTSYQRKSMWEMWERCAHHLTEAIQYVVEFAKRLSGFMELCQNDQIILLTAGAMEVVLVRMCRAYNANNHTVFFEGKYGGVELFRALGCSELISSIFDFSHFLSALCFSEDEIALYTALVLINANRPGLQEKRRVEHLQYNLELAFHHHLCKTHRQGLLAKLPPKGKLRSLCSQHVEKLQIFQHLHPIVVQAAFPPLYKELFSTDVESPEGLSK
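Compounds are pin-transferred onto Drosophila Schneider cells expressing a copper-inducible Gal4–ROR gamma transactivation domain fusion. After 1 hr, copper sulfate is added to 700 uM final; luciferase is read 20 hr later.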
Each line names hits and unclear results; the compound was inactive in the other large screens; ! = repeats disagree. The list is not random: actives were taken first. Their share in the collection is about 19%. Calls follow the shape of the dose curve; as a rule, active = well fitted curve in the direction sought with a large enough effect; inconclusive = small, poorly fitted or top-dose-only effect, or another doubt; inactive = no such curve, though single readings can be large; an effect the other way counts as inactive or inconclusive.

COc1ccccc1N1CCN(CC(=O)Nc2ccccc2C(=O)NC(C)c2ccccc2)CC1 (configuration not stated)	TDP1 cell CPT 15µM, TDP1 cell noCPT 18µM (no result: Gal4-VP16 FLuc, RORgamma inh)
CCC(C)Oc1cc(-c2ccnc(Nc3cccc(Cl)c3)n2)ccn1 (configuration not stated)	TDP1 cell CPT inconclusive, TDP1 cell noCPT inconclusive
CC(C)NC(=O)Nc1cccc(Cl)c1	none
CCC(Oc1ccccc1F)C(=O)N1CCC(c2nc3ccccc3s2)CC1 (configuration not stated)	TDP1 cell CPT inconclusive, TDP1 cell noCPT 16.4µM (no result: Gal4-VP16 FLuc, RORgamma inh)
O=C(Cc1cccc(NC(=O)C2CCCN(C(=O)C3CCCC3)C2)c1)Nc1cccc(C(=O)N2CCCCC2)c1 (configuration not stated)	none (no result: TDP1 block, Gal4-VP16 FLuc, RORgamma inh)
COc1ccc(CC(N)c2csc(NC(=O)Nc3ccc(OC)cc3)n2)cc1 (configuration not stated)	TDP1 cell CPT 21µM, TDP1 cell noCPT 16µM (no result: TDP1 block, Gal4-VP16 FLuc, RORgamma inh)
COC(=O)c1ccc(/C=C/C(=O)O)cc1	none
COc1cc(C(=O)NC2CCCCC2)ccc1OC1CCN(C(C)=O)CC1	none (no result: TDP1 block)
COc1ccc2c(c1)c(C(=O)CNc1nc(C)cs1)c(C)n2C	TDP1 cell CPT inconclusive, TDP1 cell noCPT 20.6µM
COc1ccc(-c2nnc(NC(=O)c3ccc([N+](=O)[O-])o3)o2)c(OC)c1	TDP1 cell CPT inconclusive, TDP1 cell noCPT 18µM, Gal4-VP16 FLuc 6.3µM, RORgamma inh 7.1µM
O=C(O)c1ccc(N/N=C/c2c(F)cccc2Cl)cc1	Gal4-VP16 FLuc 0.71µM, RORgamma inh 2µM (no result: TDP1 block)
N#Cc1c(-c2ccc(Cl)cc2)n(O)c2ccccc12	TDP1 cell CPT 3.3µM, TDP1 cell noCPT 3.3µM (no result: TDP1 block, Gal4-VP16 FLuc, RORgamma inh)
O=C(/C=N/NC(=O)c1ccccc1Br)c1ccccc1	TDP1 cell CPT inconclusive, TDP1 cell noCPT inconclusive, RORgamma inh inconclusive
CCC(CC)N=C1NS(=O)(=O)c2cc([N+](=O)[O-])ccc21	TDP1 cell CPT inconclusive, TDP1 cell noCPT 20.6µM, Gal4-VP16 FLuc inconclusive, RORgamma inh inconclusive
c1ccc(-c2nnc3sc(-c4ccncc4)nn23)cc1	none
Cn1sc2ccccc2c1=O	TDP1 cell CPT 2.3µM, TDP1 cell noCPT 1.6µM (no result: TDP1 block, Gal4-VP16 FLuc, RORgamma inh)
Cc1ccc(C2CC(=O)Oc3cc(C)c(Cl)c(C)c32)cc1 (configuration not stated)	Gal4-VP16 FLuc inconclusive (no result: TDP1 cell CPT, TDP1 cell noCPT)
O=Nc1ccc(NOC(=O)c2ccccc2Br)cc1	TDP1 cell noCPT inconclusive, Gal4-VP16 FLuc inconclusive, RORgamma inh inconclusive
CCC1(c2ccccc2)NC(=O)N(CC(=O)Nc2cc(S(=O)(=O)N3CCCCC3)ccc2N(C)C)C1=O (configuration not stated)	TDP1 cell CPT inconclusive, TDP1 cell noCPT 21µM (no result: Gal4-VP16 FLuc, RORgamma inh)
OCC1O[C@H](Oc2ccc(O)cc2)C(O)C(O)C1O (some centres not stated)	none (no result: TDP1 cell CPT, TDP1 cell noCPT)
Cc1cc(Cl)c2oc(C(=O)N3CCN(c4ccncc4)CC3)c(C)c2c1	TDP1 cell CPT 21µM, TDP1 cell noCPT 13µM (no result: TDP1 block, Gal4-VP16 FLuc, RORgamma inh)
Cc1cccc(OCCCn2c(=O)sc3ccccc32)c1	RORgamma inh 8.9µM
O=S(=O)(c1ccccc1)N1CCN(S(=O)(=O)c2ccc(F)cc2)CC1	none (no result: TDP1 block)
NC(=O)c1nsc(C(=O)N(Cc2ccccc2Cl)C(C(=O)NCC2CCCO2)c2ccc(O)cc2)c1N (configuration not stated)	none
Cn1c(C(=O)NCc2ccc(Cl)cc2)cc2c(=O)n(C)c3ccccc3c21	none (no result: Gal4-VP16 FLuc, RORgamma inh)
C=CCc1c(C)nc(C)nc1N/N=C/c1ccccc1O	TDP1 cell CPT 25.9µM, TDP1 cell noCPT 23.1µM, Gal4-VP16 FLuc 5.01µM, RORgamma inh inconclusive
COc1ccc2[nH]c(C(=O)O)c(CCN3C(=O)c4ccc(C(=O)O)cc4C3=O)c2c1	none (no result: TDP1 block)
CCc1ccc(NC(=O)C2CCN(S(C)(=O)=O)CC2)cc1	none
c1ccc(CN2CCN(CCN3CCn4c3nc3ccccc34)CC2)cc1	none
N/C(=N\OC(=O)c1cccs1)c1ccccc1	TDP1 cell CPT inconclusive, TDP1 cell noCPT inconclusive, Gal4-VP16 FLuc inconclusive
CC(=O)Nc1ccc(S(=O)(=O)N2CCN(S(=O)(=O)c3ccc(NC(C)=O)cc3)CC2)cc1	none (no result: TDP1 block)
Cc1cccc(C)c1NC(=O)COC(=O)c1ccc2c(c1)OCO2	TDP1 cell noCPT inconclusive
COc1ccc(C(=O)NNC(=S)Nc2ccccc2)cc1	none
CCCOc1ccc(C(=O)C(CN2CCCC2)c2ccccc2)cc1 (configuration not stated)	TDP1 cell CPT 3.7µM, TDP1 cell noCPT 5.2µM, Gal4-VP16 FLuc inconclusive, RORgamma inh inconclusive
N/C(=N\O)c1ccc(NC(=O)c2ccc(Br)o2)cc1	TDP1 cell CPT 18µM, TDP1 cell noCPT inconclusive
O=C(c1ccc2c3c(cccc13)CC2)N1CCN(c2ncccn2)CC1	none (no result: TDP1 block, Gal4-VP16 FLuc, RORgamma inh)
Cc1[nH]c2ccccc2c1C(=O)COC(=O)C1CC(O)CN1S(=O)(=O)c1ccc(Cl)cc1 (configuration not stated)	TDP1 cell CPT inconclusive, TDP1 cell noCPT inconclusive (no result: Gal4-VP16 FLuc, RORgamma inh)
COc1cccc(/C=N/n2c(COc3ccccc3)n[nH]c2=S)c1	Gal4-VP16 FLuc inconclusive, RORgamma inh 7.1µM (no result: TDP1 block)
CCc1nnc(NC(=O)CSc2nncc(=O)n2N)s1	RORgamma inh inconclusive
O=C(N/N=C/c1cc(Cl)ccc1O)c1cccnc1	TDP1 cell CPT 0.92µM, TDP1 cell noCPT 1.03µM, Gal4-VP16 FLuc 0.708µM, RORgamma inh 1.12µM (no result: TDP1 block)
CC1(CO)CCCC1NCCNC1CCCC1(C)CO (configuration not stated)	none (no result: TDP1 block, Gal4-VP16 FLuc, RORgamma inh)
COc1ccc(C(=O)NC(=S)Nc2cccnc2)cc1Cl	TDP1 cell noCPT inconclusive, RORgamma inh 10µM
Cc1ccc(C(=O)CSc2nc3ccccc3c(=O)[nH]2)cc1	TDP1 cell CPT 5.8µM, TDP1 cell noCPT 8.2µM
Cc1ccc(OCC(=O)Nc2ccccc2C(=O)OCc2cc(=O)n3nc(C4CC4)sc3n2)cc1	TDP1 cell CPT 7.3µM, TDP1 cell noCPT 10µM (no result: Gal4-VP16 FLuc, RORgamma inh)
CCC(C)Sc1ccc([C@H]2N[C@@](Cc3ccccc3)(C(=O)OC)[C@H]3C(=O)N(CC)C(=O)[C@@H]23)cc1 (some centres not stated)	TDP1 cell CPT inconclusive, TDP1 cell noCPT 21µM (no result: TDP1 block, Gal4-VP16 FLuc, RORgamma inh)
COc1ccc(C(=O)NNC(=S)NC(=O)c2cccs2)cc1	TDP1 cell CPT 15µM, TDP1 cell noCPT inconclusive, RORgamma inh inconclusive
O=C(CCCSCCCC(=O)NN=Cc1ccccc1)NN=Cc1ccccc1	TDP1 cell CPT inconclusive, TDP1 cell noCPT 23.1µM (no result: TDP1 block, Gal4-VP16 FLuc, RORgamma inh)
CNC(=O)c1sc(N2N=C3/C(=C\c4ccccc4)CCCC3C2c2ccccc2)nc1C (configuration not stated)	TDP1 cell CPT inconclusive, TDP1 cell noCPT 26µM (no result: TDP1 block, Gal4-VP16 FLuc, RORgamma inh)
CC(=O)c1cccc(OCCCOc2cccc3cccnc23)c1	TDP1 cell CPT inconclusive, TDP1 cell noCPT 16.4µM
CC1(c2cccc(Br)c2)NC(=O)N(CC(=O)Nc2ccc(N3CCCCC3)cc2)C1=O (configuration not stated)	TDP1 cell CPT inconclusive, TDP1 cell noCPT 13µM (no result: TDP1 block, Gal4-VP16 FLuc, RORgamma inh)
